Data taken from PubChem BioAssay AID1347048 (National Center for Advancing Translational Sciences (NCATS), 2019).
The campaign covered roughly 76,000 compounds. About 1,200 (1.6%) were called active. About 4% were inconclusive and are not listed. Calls come from the whole dose curve. The list comes from a sample in which actives are over-represented; it also holds similar structures and randomly drawn compounds. Entries that show only a call come without a potency.

Target: Atrial natriuretic peptide receptor 1 (Homo sapiens) (UniProt P16066)
Test: Natriuretic polypeptide receptor (hNpr1) antagonism - Primary qHTS; note: nearly all actives have a fitted effect of over 60% in size
Settings: HEK293 hNpr1 GloSensor cGMP, ANP-stimulated luminescence; series mostly up to 70.6 µM
From the text: Pruritus or itch, is an irritating skin sensation that creates a need to scratch, and ranges from mildly unpleasant and passing to acute and persistent sensations. […] Conventional treatments include topical anti-inflammatory agents, anti-histamines, and emollients, which are aimed at managing the itchy sensation and not the underlying disease. The treatment of pruritus remains a diagnostic and therapeutic challenge. Neurotransmission in the spinal cord from primary pruriceptors to second order neurons is a necessary step that eventually results in the sensation of itch. At this synapse, primary pruriceptors use the neuropeptide natriuretic polypeptide B (NppB) to activate its cognate receptor Natriuretic polypeptide receptor 1 (Npr1) on second order neurons. Inhibition of this step is a new potential strategy to inhibit acute and chronic itch. In order to identify small molecular compounds that can inhibit the Npr1 receptor we developed a high-throughput assay to probe inhibition of the receptor guanylate cyclase Npr1. The assay was designed taking advantage of Promega's GloSensor[TM] technology (Fan, F. et al. 2008). It involves the expression of a cyclic guanosine monophosphate (cGMP) biosensor, comprised of a firefly luciferase variant that was coupled to the cGMP binding domain of human phosphodiesterase 5A, and loading of cells with a cell-permeable luciferase substrate to monitor cGMP production by Npr1 in real time in live cells. In detail, we generated human embryonic kidney 293 cells stably expressing the human Npr1 and the cGMP GloSensor[TM] pGS-40F. Stimulating these cells with the Npr1 agonists human NppA or NppB, luciferase-induced light production could be detected in a dose-dependent manner. We also generated HEK293 cells stably expressing human Npr2 and pGS-40F and cells only expressing pGS-40F to conduct secondary counter screens. In these cells, NppC or sodium nitroprusside were used to stimulate Npr2 or soluble guanylate cyclase which is endogenously expressed in HEK293 cells, respectively. REFERENCE F. Fan, B. F. Binkowski, B. L. Butler, P. F. Stecha, M. K. Lewis, K. V. Wood, Novel genetically encoded biosensors using firefly luciferase. ACS Chem. Biol., 2008, 3: 346-351 .
PROTOCOL TABLES (as described by Inglese J, Shamu CE and Guy RK. 2007) SEQUENCE No. (e.g., 1, 2, 3, etc.); […] (e.g., Cells, Incubation, Reagent, etc.); VALUE and DESCRIPTION. GLOSENSOR PROTOCOL 1. Cells. Seed 1500 HEK293 cGMP-sensor cells expressing hNpr1 per well in 4uL into Greiner 1536-well white/solid bottom high base, tissue culture-treated plates. 2. Incubation. Incubate plated cells at 37C in 5% CO2, 95% RH overnight. 3. Reagent. Add 1uL per well GloSensor reagent from Promega (2% final concentration) or CO2 independent media vehicle control to respective columns of Greiner 1536-well plates. 4. Incubation. Incubate plated cells at room temperature for 2 h, protect from light. 5. Compounds. Library compounds and A-71915 control added at 23 nL per well, transferred by Pin Tool. 6. Incubation. Incubate plated cells for 30 min. at room temperature, protect from light. 7. Detector. GloSensor baseline pre-read luminescence measured using CCD-based camera (Viewlux). 8. Compound. Add 1uL of hNppA peptide to 0.1 nM final concentration to stimulate hNpr1 or CO2 independent media as vehicle control. 9. Incubation. Incubate treated cells at room temperature for 20 min., protect from light. 10. Detector. GloSensor post-hNppA luminescence measured using CCD-based camera (Viewlux). NOTES (numbers refer to Sequence numbers above) 1. HEK293 cells expressing hNpr1 and GIP/pGS-40F grown to 85-95% confluence (48-72 h) in T175 culture flasks (CO2 independent media supplemented with 10% FBS, 1% Pen/Strep antibiotics and 1 ug/mL puromycin). Trypsinize and harvest cells from T175 culture flasks and filter through 40 um cell strainer. Cells counted with Invitrogen Countess (30,000,000 - 50,000,000 cells/flask). […]
Potency is the fitted concentration of half-maximal effect.

Atrial natriuretic peptide receptor 1 (Homo sapiens), sequence (P16066 whole entry, looked up): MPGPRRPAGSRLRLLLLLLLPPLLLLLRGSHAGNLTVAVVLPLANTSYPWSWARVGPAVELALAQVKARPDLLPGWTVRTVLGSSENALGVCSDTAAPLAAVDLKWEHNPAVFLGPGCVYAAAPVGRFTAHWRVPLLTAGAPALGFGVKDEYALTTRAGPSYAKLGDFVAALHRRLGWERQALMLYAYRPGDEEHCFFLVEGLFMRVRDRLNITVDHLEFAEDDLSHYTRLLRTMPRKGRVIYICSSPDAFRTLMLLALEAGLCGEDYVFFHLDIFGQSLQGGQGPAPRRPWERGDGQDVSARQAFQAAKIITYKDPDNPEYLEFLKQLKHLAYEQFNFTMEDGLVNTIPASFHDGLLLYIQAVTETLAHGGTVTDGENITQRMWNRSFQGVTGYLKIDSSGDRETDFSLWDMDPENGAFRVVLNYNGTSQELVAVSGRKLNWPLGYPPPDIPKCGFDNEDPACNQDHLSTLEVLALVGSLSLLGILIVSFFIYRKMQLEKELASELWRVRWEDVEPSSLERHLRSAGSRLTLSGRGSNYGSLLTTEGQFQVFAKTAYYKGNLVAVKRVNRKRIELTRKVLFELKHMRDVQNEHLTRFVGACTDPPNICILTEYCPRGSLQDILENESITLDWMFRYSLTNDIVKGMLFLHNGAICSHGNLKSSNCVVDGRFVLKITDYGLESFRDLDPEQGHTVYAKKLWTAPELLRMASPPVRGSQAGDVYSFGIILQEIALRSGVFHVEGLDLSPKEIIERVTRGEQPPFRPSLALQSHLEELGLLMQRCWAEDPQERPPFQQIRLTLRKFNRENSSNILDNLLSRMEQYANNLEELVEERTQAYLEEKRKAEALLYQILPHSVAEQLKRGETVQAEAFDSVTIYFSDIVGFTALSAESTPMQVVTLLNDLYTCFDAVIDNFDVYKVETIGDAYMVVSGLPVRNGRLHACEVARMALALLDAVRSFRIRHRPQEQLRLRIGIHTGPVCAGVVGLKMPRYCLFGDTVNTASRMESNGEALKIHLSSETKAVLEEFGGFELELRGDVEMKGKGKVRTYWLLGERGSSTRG

How did the Potency turn out when `COc1ccc(C(=O)N2[C@H]3CC[C@@H]2c2cnc(-c4ccccc4)nc2C3)c(OC)c1` was run?
The Potency was “inactive”.

`CCCS(=O)(=O)NC[C@H]1C[C@@H]2CCN1C[C@@H]2c1cc(-c2ccccc2)nc(C)n1` was tested. Which Potency did it give?
Its Potency is “inactive”.

Which Potency does the source give for `COc1cc2c(cc1OCc1ccncc1)NC(=O)C21CCN(c2ncccn2)CC1` here?
The Potency was “inactive”.

How did the Potency turn out when `CN(Cc1ccccc1)C[C@H]1CN2CC[C@H]1C[C@@H]2CNC(=O)Nc1cccc(C#N)c1` was run?
Its Potency is “inactive”.

With `Cc1nc(-c2ccccc2)cc([C@H]2CN3CC[C@H]2C[C@@H]3CNC2CCOCC2)n1` as the compound, how does the Potency read?
Its Potency is “inactive”.

`CCC(CC)c1cc([C@H]2CN3CC[C@H]2C[C@@H]3CNC(=O)NCc2ccccc2)nc(-c2ccncc2)n1` was tested. Which Potency did it give?
The Potency was 11.2 µM (active).

With `CCC(CC)c1cc([C@H]2CN3CC[C@H]2C[C@@H]3CNS(=O)(=O)c2ccccc2C#N)nc(-c2ccncc2)n1` as the compound, how does the Potency read?
Its Potency is “inactive”.

How did the Potency turn out when `COc1cc2c(cc1Oc1ccccc1)NC(=O)C21CCN(c2ccnc(C)n2)CC1` was run?
Its Potency is “inactive”.

With `COc1cc2c(cc1OCc1ccccc1)NC(=O)C21CCN(C(=O)C(C)C)CC1` as the compound, how does the Potency read?
The Potency was “inactive”.

For `Cc1nc(-c2ccccc2)cc([C@H]2CN3CC[C@H]2C[C@@H]3CNC2CCN(C)CC2)n1`, which Potency is on record?
The Potency was “inactive”.

`COc1cc2c(cc1OCc1ccccc1)NC(=O)C21CCN(CCC(C)C)CC1` was tested. Which Potency did it give?
Its Potency is “inactive”.

With `COc1cc2c(cc1OCc1ccncc1)NC(=O)C21CCN(c2ncc(F)cn2)CC1` as the compound, how does the Potency read?
Its Potency is 20 µM (active).

How did the Potency turn out when `COc1cc2c(cc1Oc1cccc(N(C)C)c1)NC(=O)C21CCN(Cc2ccccn2)CC1` was run?
Its Potency is 10 µM (active).

With `O=C(NCc1ccccc1)[C@H]1CN2CCC1C[C@@H]2Cn1cc(-c2ccc(F)cc2)nn1` (stereo not given in full) as the compound, how does the Potency read?
Its Potency is “inactive”.

For `COc1cc2c(cc1OCc1ccncc1)NC(=O)C21CCN(Cc2ccccn2)CC1`, which Potency is on record?
Its Potency is “inactive”.
